# HT1080-NT tox – kills 2HG-producing HT-1080-NT fibrosarcoma cells; HT-1080-NT fibrosarcoma viability, CellTiter-Glo ATP luminescence, 48 h; Potency, µM (top dose mostly 46.1 µM), for the others: top-dose activity, negative = less viability, actives largely listed as cytotoxic; 1.6% of 360,000 active;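 note: NT is the 2HG producing partner of a matched IDH1 knockdown line; potency is the fitted concentration of half-maximal effect; 0% = DMSO-treated cells and -100% = media-only wells without cells; nearly all actives have a fitted effect of over 55% in size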
#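 Read-out is CellTiter-Glo luminescence after 10 minutes at room temperature, following 48 hours' compound treatment of HT-1080-NT cells (750 cells/well, RPMI, 5% FBS, 37 degrees C).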
# IL-1B inflam inh – blocks inflammasome-driven IL-1 beta release; THP-1 LPS/ATP IL-1B secretion, AlphaLISA, 16 h; hits give low values; activity change, % at 57.5 µM; 4.7% of 360,000 active; in the data active = activity change below about -50%; inconclusive = mostly about -30% to -49%
#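 Secreted IL-1B measured by AlphaLISA bead assay after 16 h compound exposure of THP-1 cells; compounds (final up to 57.5 uM) added 1 h before LPS (250 ng/mL) and ATP (1.25 mM) stimulation; lower signal means less secretion.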
# HT1080 IDH1KD tx – toxicity to HT-1080 IDH1 knockdown cells (counter line) | HT-1080 IDH1 knockdown viability, ATP luminescence, 48 h | Potency, µM (series often up to 46.1 µM), without a hit: at the highest dose activity, negative = toxicity, hits mostly cytotoxic | 2% of 360,000 active;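 note: potency is the fitted concentration of half-maximal effect; 0% = DMSO wells and -100% = cell-free medium wells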
#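 Knockdown cells (IDH1KD HT-1080) received compounds 2 h after plating at 750 cells/well and were kept 48 h at 37 °C in 5% FBS RPMI. A CellTiter-Glo luminescence read gave % activity for curve fitting.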
# DT40 TDP1 no CPT – qHTS for Inhibitors of human tyrosyl-DNA phosphodiesterase 1 (TDP1): qHTS in cells in absence of CPT | Potency, µM (highest dose often 46.2 µM), for the others: at the highest dose activity change, negative = growth inhibition, hits mostly inhibitors | 15% of 420,000 active | DT40 Tdp1-/- hTDP1 cells, no CPT, ATP luminescence, 48 h; note: potency is the fitted concentration of half-maximal effect; nearly all actives have a fitted effect of over 55% in size
#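 Luminescent ATP content (CellTiter-Glo) served as the growth readout. Knockout chicken DT40 cells expressing human TDP1 were exposed to compounds without camptothecin for a minimum 48 hr at 37 °C.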
# DT40 TDP1 CPT – DT40-hTDP1 cell growth loss with CPT | Potency, µM (highest dose often 46.2 µM), without a hit: at the top dose activity change, negative = growth inhibition, actives largely listed as inhibitors | AID 686979 | chicken DT40 Tdp1-/-;hTDP1 cells + 20 nM CPT, ATP luminescence, 48 h | 12% of 420,000 active; note: potency is the fitted concentration of half-maximal effect; nearly all actives have a fitted effect of over 55% in size
#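 Chicken DT40 Tdp1-/- cells stably complemented with human TDP1 were seeded at 400 cells/well in medium containing 20 nM camptothecin, exposed to pin-transferred compounds, and grown at 37 °C for at least 48 hr. Viability was read as ATP luminescence.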
# An asterisk follows results filed as active; ? = inconclusive; . = not tested or not shown; [ ] = dose if it differs, or a comment. This is a sample that favours compounds with a hit; in the whole collection about 19% have one here. Unless noted, calls come from the whole dose curve; as a rule, active = well fitted curve in the direction sought with a large enough effect; inconclusive = small, poorly fitted or top-dose-only effect, or another doubt; inactive = no such curve, though single readings can be large; an effect the other way counts as inactive or inconclusive. Unless noted, % is set by controls: 0 for no effect and ±100 for the full control effect.
SMILES,HT1080-NT tox,IL-1B inflam inh,HT1080 IDH1KD tx,DT40 TDP1 no CPT,DT40 TDP1 CPT
COc1cc(CNCCc2ccc(S(N)(=O)=O)cc2)ccc1OCc1ccc(Cl)cc1,-4%[9.24 µM],-78*,13µM*,?,23µM*
O=C(Cc1coc2ccc3ccccc3c12)Nc1nnc(C2CC2)s1,-21%,29,?,23µM*,?
CN(C(=O)c1ccccc1C(=O)OCC(=O)c1ccc(F)c(F)c1)C1CCCCC1,-1%,?,-12%,26µM*,?
Cc1cccc(C)c1NC(=S)N(CCN(C)C)C(C)c1ccccn1 (stereo unspecified),5%,0,0%,-17%,0%
O=C(CN(CCc1ccccc1)S(=O)(=O)c1ccc(Br)cc1)NCc1ccc(Cl)cc1,.,.,.,-11%,-18%
CC(C)NC(=O)Cn1nnc(-c2ccccc2)c1COc1ccc2ccccc2c1,-27%,-18,-12%,?,15µM*
Cc1ccc(S(=O)(=O)/N=C2\C=C(Nc3cccc(C(=O)O)c3)C(=O)c3ccccc32)c(C)c1,10µM*,-104*,6.5µM*,?,?
Cn1nc(C(C)(C)C)cc1C(=O)NCc1ccc(N2CCCC2=O)cc1,?,-12,?,2.3µM*,3.3µM*
CCc1cc2c(NCc3ccco3)ncnc2s1,-14%,-19,-19%,13µM*,18µM*
CCOC(=O)c1sc2nc(CC(=O)OC)nc(NCc3ccco3)c2c1C,11%,-2,0%,?,?
Cc1ccc2c(C)nc(/N=C(\N)NC(=O)N3c4ccccc4Sc4ccccc43)nc2c1,0%,-15,-2%,21µM*,?
OC1(c2cccnc2)CCN(Cc2ccc3c(c2)CN(Cc2cc(F)ccc2F)CCO3)CC1,.,.,.,?,9%[9.04 µM]
COC(=O)C(C)N1C(=O)S/C(=C\c2ccc(-c3ccc(C(=O)O)cc3C)o2)C1=O (stereo unspecified),2%,-1,0%,?,?
CCN(c1ccccc1)S(=O)(=O)c1ccc(C(=O)Nc2nnc(C3CC3)o2)cc1,?,80,?,18µM*,21µM*
CSc1ccccc1NC(=O)Nc1cccc(Cl)c1,7%,-1,2%,?,16µM*
CCOc1cc(N2CCOCC2)c(OCC)cc1NC(=O)C1=COCCO1,1%[9.24 µM],-26,2%,?,?
Oc1ccc(Cl)cc1C1=NNC(c2ccc(Cl)cc2)C1 (stereo unspecified),-18%,?,?,13µM*,23µM*
COCCNc1c(-c2ccc(OC)cc2)nc2ccc(Cl)cn12,-2%,?,1%,?,?
COC(=O)c1ccc(NC(=O)Cc2ccc(F)cc2)cc1,-15%,-1,-5%,?,?
Cc1ccccc1COCCN1CCN(S(=O)(=O)c2ccccc2)CCC1=O,0%,1,3%,-26%,-18%
COc1ccc(-c2oc3ncnc(NCCN4CCOCC4)c3c2-c2ccc(OC)cc2)cc1,1%,18,-1%,15µM*,?
COc1cccc(-n2cnnn2)c1,3%,39,8%,3%,-6%
Cc1ccc(Cn2nc(C)c(C(=O)NCC(c3cccs3)N3CCOCC3)c2Cl)cc1 (stereo unspecified),3%,8,-13%,23µM*,21µM*
